{"source": "PubChem BioAssay"}
{"test": "binders of probe aFGF10 on microarray, primary screen, stem cell growth factor project, biochemical, small-molecule microarray, fluorescence 635/667 (AID 1071);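 note: score merges 667 nm spot intensity and signal to noise from triplicate slides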", "details": "higher = more signal"}
{"smiles": "CN1C(=O)C2C=CC(C(O)c3ccc(I)cc3)N(N(c3ccccc3)c3ccccc3)C2C1=O", "note": "(configuration not stated)", "composite z-score": -0.454}
{"smiles": "Cc1ccc(S[C@]2(C(=O)NCc3ccccc3)CC(=O)N(Cc3ccccc3Cl)[C@@H]2c2ccc(CO)cc2)cc1", "composite z-score": 0.0799}
{"smiles": "C[C@]1(C(=O)O)c2ccccc2C(=O)N(Cc2cc(C(F)(F)F)cc(C(F)(F)F)c2)[C@H]1c1ccc(CO)cc1", "composite z-score": 0.159}
{"smiles": "COC(=O)C(CC#Cc1ccc2c(c1)[C@]1(C(=O)N2)[C@H](C(N)=O)[C@H]2C(=O)O[C@H](c3ccccc3)[C@H](c3ccccc3)N2[C@@H]1c1ccccc1OCCO)C(=O)OC", "composite z-score": 0.765}
{"smiles": "COC(=O)[C@@]1(Cc2ccc(F)cc2)[C@H]2c3cc(C(=O)N(C)C)n(Cc4ccc(C(F)(F)F)nc4)c3C[C@H]2CN1C(=O)c1ccccc1", "composite z-score": 0.69}
{"smiles": "CCN1C(=O)C2CC(=O)C3C(CN(S(=O)(=O)c4ccc(C)cc4)C3c3ccc(C)cc3)C2C1=O", "note": "(configuration not stated)", "composite z-score": 0.183}
{"smiles": "C=C[C@H](OC)[C@@H](O)c1ccc(OC)c(O)c1", "composite z-score": -0.248}
{"smiles": "CCCCCN1CC=CC23O[C@@H]4/C=C\\CCCOC(=O)C4[C@H]2C(=O)N(CCCCCO)[C@@H]3C1=O", "note": "(some centres not stated)", "composite z-score": -0.501}
{"smiles": "CC(C)C[C@H]1NC(=O)CNC(=O)[C@@]23C(=O)N[C@@H](Cc4ccccc4)C2[C@H](C)[C@@]2(C)O[C@H]2C3/C=C/C/C=C\\CNC1=O", "note": "(some centres not stated)", "composite z-score": 0.582}
{"smiles": "C=CCNC(=O)[C@@H]1[C@H]2C(=O)O[C@H](c3ccccc3)[C@H](c3ccccc3)N2[C@H](c2ccc(OCCO)cc2)[C@@]12C(=O)Nc1ccc(C#CCNC(N)=O)cc12", "composite z-score": 0.169}
{"smiles": "CC(C)[Si](C#Cc1ccccc1)(O[C@H](c1ccccc1)c1cn(Cc2ccccc2)nn1)C(C)C", "composite z-score": 0.76}
{"smiles": "C=C(C(=O)CC[C@@H](OC(=O)c1cccnc1)c1cccc(OCCO)c1)C(C)C", "composite z-score": 0.684}
{"smiles": "CCCCN1CC=CC23O[C@@H]4/C=C\\CCC(C)OC(=O)C4[C@H]2C(=O)N(CCO)[C@@H]3C1=O", "note": "(some centres not stated)", "composite z-score": -0.206}
{"smiles": "O=C/C=C/c1ccc(-c2ccccc2)cc1", "composite z-score": 0.182}
{"smiles": "COc1cc(CO)cc(I)c1O[C@H]1C=C(C(=O)NCCO)C[C@@H](N(CCN2CCOCC2)C(=O)C2CCCO2)[C@@H]1O", "note": "(some centres not stated)", "composite z-score": 0.228}
{"smiles": "CC(C)C[C@@H]1NC(=O)[C@H]2C[C@@H](C(=O)O)[C@@H](c3cccc(OCCO)c3)N2C1=O", "composite z-score": -0.0367}
{"smiles": "COc1cc(Cc2cc3c(c(CCc4ccccc4)n2)[Si](C(C)C)(C(C)C)O[C@H]3c2ccccc2)cc(OC)c1OC", "composite z-score": 0.169}
{"smiles": "C=CCNC(=O)[C@@H]1[C@H]2C(=O)O[C@H](c3ccccc3)[C@H](c3ccccc3)N2[C@H](c2ccc(O)cc2)[C@@]12C(=O)Nc1ccc(C#CC3=CCCCC3)cc12", "composite z-score": 1.1}
{"smiles": "Cc1cccc([C@H]2C[C@H]3C(Br)=C[C@@]2(CO)C(=O)[C@]32CO2)c1", "composite z-score": 0.0924}
{"smiles": "COCCOC(=O)N1C(=O)[C@@]2(c3cc(C#CCCO)ccc31)[C@H](C(=O)N1CCN(c3ncccn3)CC1)[C@H]1C(=O)O[C@H](c3ccccc3)[C@H](c3ccccc3)N1[C@@H]2c1ccc(OCCO)cc1", "composite z-score": 0.641}
{"smiles": "COC(=O)[C@H](Cc1ccccc1)N1CC(C)(OC)O[C@@H](Cc2ccccc2)[C@H]1/C=C/C1CC1", "note": "(some centres not stated)", "composite z-score": -0.194}
{"smiles": "CCOC(=O)C1=CCC(c2ccncc2)N(S(=O)(=O)c2ccc(C)cc2)C1", "note": "(configuration not stated)", "composite z-score": 1.03}
{"smiles": "COC(=O)[C@@]1(Cc2ccc(F)cc2)[C@H]2c3cc(C(=O)N4CCCC4)n(Cc4ccc(C(F)(F)F)nc4)c3C[C@H]2CN1C(=O)c1ccccc1", "composite z-score": 0.0812}
{"smiles": "COCCOC(=O)N1C(=O)[C@@]2(c3cc(C#CCNC(N)=O)ccc31)[C@H](c1ccccc1OCCO)N1[C@H](c3ccccc3)[C@H](c3ccccc3)OC(=O)[C@H]1[C@@H]2C(=O)N1CCCCCCC1", "composite z-score": 0.57}
{"smiles": "CCCCC(=C=CC[C@@H](O)c1ccccc1OCCO)C[C@@H](O)c1ccccn1", "composite z-score": 0.23}
{"smiles": "O=C(NCC(F)(F)F)[C@@H]1c2ccccc2C(=O)N(Cc2cc(C(F)(F)F)cc(C(F)(F)F)c2)[C@H]1c1ccc(CO)cc1", "composite z-score": -0.155}
{"smiles": "CC(CO)N1C(=O)[C@@H]2[C@H]3C(=O)OCC=C[C@H]3OC23C=CCN(c2ccc4ccccc4c2)C(=O)[C@@H]13", "note": "(some centres not stated)", "composite z-score": -0.451}
